20 compounds from PubChem BioAssay (EPA / NIEHS) can be followed below.

Test [1] is described as follows: BSK_CASM3C_SRB: Viability Assessment in the BioMAP Diversity Plus: CASM3C Assay (AID 2283050).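 Further: total protein by SRB staining as cytotoxicity measure in parallel cultures.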 Particulars: primary human coronary artery smooth muscle cells.
Read-out in test [2]: Thrombomodulin, THBD (gene 7056)
The experiment in a line: BSK_CASM3C_Thrombomodulin: BioMAP Diversity Plus: CASM3C Assay for Thrombomodulin Biomarker Activity (AID 2283051).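 Further: thrombomodulin protein level measured by ELISA 24 h after dosing.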 Particulars: primary human coronary artery smooth muscle cells; actives raise or lower the signal.

Read-out in test [3]: Tissue Factor, F3 (gene 2152)
Put plainly: BSK_CASM3C_TissueFactor: BioMAP Diversity Plus: CASM3C Assay for Tissue Factor Biomarker Activity (AID 2283052).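 Further: cell surface tissue factor protein level read by ELISA.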 Particulars: primary human coronary artery smooth muscle cells; actives raise or lower the signal.

Read-out in test [4]: Interferon-gamma inducible Protein 10 (IP10), CXCL10 (gene 3627)
The experiment in a line: BSK_hDFCGF_IP10: BioMAP Diversity Plus: hDFCGF Assay for Interferon-gamma inducible Protein 10 (IP10) Biomarker Activity (AID 2283053). Particulars: primary human foreskin fibroblasts; actives raise or lower the signal. The essentials: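 Human foreskin fibroblast primary cells (hDFCGF system) were dosed with chemical and assayed at 24 h; IP-10 measured by ELISA. Activity fitted bidirectionally relative to DMSO negative control as baseline.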

Read-out in test [5]: Urokinase-type plasminogen activator receptor (uPAR), PLAUR (gene 5329)
Put plainly: BSK_CASM3C_uPAR: BioMAP Diversity Plus: CASM3C Assay for Urokinase-type plasminogen activator receptor (uPAR) Biomarker Activity (AID 2283054).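 Further: cell-surface uPAR protein level quantified by ELISA.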 Particulars: primary human coronary artery smooth muscle cells; actives raise or lower the signal.

Read-out in test [6]: Vascular cell adhesion molecule 1 (VCAM1), VCAM1 (gene 7412)
Put plainly: BSK_CASM3C_VCAM1: BioMAP Diversity Plus: CASM3C Assay for Vascular cell adhesion molecule 1 (VCAM1) Biomarker Activity (AID 2283055).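 Further: VCAM-1 protein level quantified by ELISA on the cells.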 Particulars: primary human coronary artery smooth muscle cells; actives raise or lower the signal.

Read-out in test [7]: Collagen III, COL3A1 (gene 1281)
The experiment in a line: BSK_hDFCGF_CollagenIII: BioMAP Diversity Plus: hDFCGF Assay for Collagen III Biomarker Activity (AID 2283056). To be noted: primary human foreskin fibroblasts; actives raise or lower the signal. The essentials:
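Cells: human foreskin fibroblasts, primary. Dosing followed by 24 h incubation, then ELISA for collagen III. Both increases and decreases scored relative to DMSO.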

Read-out in test [8]: Epidermal growth factor receptor (EGFR), EGFR (gene 1956)
Put plainly: BSK_hDFCGF_EGFR: BioMAP Diversity Plus: hDFCGF Assay for Epidermal growth factor receptor (EGFR) Biomarker Activity (AID 2283057). Particulars: primary human foreskin fibroblasts; actives raise or lower the signal. Put shortly: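 Primary human foreskin fibroblasts were exposed to compound for 24 h, after which cell-surface EGFR was quantified by ELISA. Activity was fitted bidirectionally against the DMSO negative control as baseline.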

Read-out in test [9]: Interleukin-8 (IL8), CXCL8 (gene 3576)
The experiment in a line: BSK_hDFCGF_IL8: BioMAP Diversity Plus: hDFCGF Assay for Interleukin-8 (IL8) Biomarker Activity (AID 2283058). Particulars: primary human foreskin fibroblasts; actives raise or lower the signal. The essentials:
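IL-8 levels from compound-treated primary human fibroblasts were read by ELISA at 24 h, with DMSO serving as baseline for bidirectional fitting.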

A short description of test [10]: BSK_hDFCGF_Proliferation: Cell Proliferation Assessment in the BioMAP Diversity Plus: hDFCGF Assay (AID 2283059).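 Further: curves fitted for both rise and fall of signal versus DMSO baseline.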 Particulars: primary human foreskin fibroblasts. The essentials:
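Total protein read at 560 nm after 0.1% SRB staining of TCA-fixed human skin fibroblasts, […]. Activity is fitted in both directions relative to DMSO as baseline.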

“And” between values parts separate entries of the source, which are not always exact repeats. Equal entries are not always repeated. A structure can be active in one record and inactive in another. The source made the active and inactive calls. How the source made its calls: active means hit-call score of the fitted dose curve at least 0.9, where 1 is the maximum; inactive means score below 0.9.

In the case of `O=C(O)C(F)(OC(F)(F)C(F)(F)C(F)(F)F)C(F)(F)F` (stereo unspecified), the result in test [1], in test [2], in test [3], in [4], in [5] and in [6] was inactive. In addition, the result in test [7], in test [8], in test [9] and in test [10] was inactive. For the same compound, in test [2], the AC50 is 2.48 µM (active).

Consider `c1ccc2c(c1)sc1ccccc12`, for which the result in test [1], in test [2], in [3], in [4], in test [5] and in test [6] was inactive. For the same compound, the result in [7], in test [8], in test [9] and in [10] was inactive.

Take `CCNc1nc(Cl)nc(NC(C)(C)C)n1`: the outcome in test [1], in test [2], in test [3], in test [4], in test [5] and in test [6] was inactive. For the same compound, the outcome in test [7], in test [8], in test [9] and in test [10] was inactive.

With `c1ccc(OP(Oc2ccccc2)Oc2ccccc2)cc1`, the result in [1], in test [2], in test [3], in test [4], in test [5] and in [6] was inactive. Also, the result in test [7], in test [8], in test [9] and in test [10] was inactive.

With `CCOP(=S)(S)OCC`, the result in test [1], in [2], in [3], in [4], in test [5] and in [6] was inactive. Also, the outcome in [7], in [8] and in test [9] was inactive. Besides, in [10], the AC50 was 12.6 µM (active).

On to `O=P1(N(CCCl)CCCl)NCCCO1` (stereo unspecified), for which the outcome in [1], in test [2], in [3], in test [4], in [5] and in test [6] was inactive. Further, the result in test [7], in [8], in [9] and in [10] was inactive.

Consider `Cc1ccc2c(c1N)C(=O)c1ccccc1C2=O`, for which the result in test [1], in test [2], in test [3], in [4], in test [6] and in test [8] was inactive. The outcome in test [9] and in test [10] was inactive. In addition, the AC50 in [5] and in [7] was 20 µM (active) in each case.

Consider `ClC1=C(Cl)C2(Cl)C3C(Cl)C(Cl)CC3C1(Cl)C2(Cl)Cl` (stereo unspecified), for which the AC50 in test [1] is 33.9 µM (active); in test [2], 24.1 µM (active); in test [4] it was 7.58 µM (active); in [6] it was 25.4 µM (active); in [7], 6.06 µM (active); in [9], 10.8 µM (active). The AC50 in test [10] is 6.97 µM (active). Besides, the outcome in [3], in test [5] and in test [8] was inactive.

As for `ClC(Cl)c1ccccc1`, the result in [1], in test [2], in test [3], in [4], in test [5] and in [6] was inactive. In addition, the outcome in [7], in test [8], in test [9] and in [10] was inactive.

Regarding `CCCCC(CC)COP(=O)(Oc1ccccc1)Oc1ccccc1` (stereo unspecified), the AC50 was 20 µM (active) in test [1]; 4.03 µM (active) in test [4]; 2.39 µM (active) in test [7]; 11.9 µM (active) in test [9]; 6.04 µM (active) in test [10]. The outcome in test [2], in [3], in test [5], in [6] and in test [8] was inactive.

Consider `CC(O)C(F)(F)C(F)(F)F` (stereo unspecified), for which the result in test [1], in [2], in [3], in [4], in test [5] and in test [6] was inactive. Further, the outcome in [7], in test [8], in test [9] and in test [10] was inactive. The AC50 in test [2] was 3.08 µM (active).

`CCN(CC)c1ccccc1`: the result in test [1], in test [2], in test [3], in [4], in test [5] and in test [6] was inactive. Further, the outcome in test [7], in test [8], in test [9] and in test [10] was inactive.

As for `OCC(F)(F)OC(F)(F)C(F)(F)OC(F)(F)C(F)(F)OC(F)(F)CO`, the result in test [1], in test [2], in test [3], in test [5], in [6] and in test [7] was inactive. For the same compound, the outcome in test [8] and in [9] was inactive. The AC50 in test [4] was 26.5 µM (active) and 24.2 µM (active); in test [7], 14.9 µM (active); in [10], 4.15 µM (active) and 36.9 µM (active).

As for `O=C(O)C(F)(F)C(F)(F)C(=O)O`, the outcome in test [1], in test [2], in [3], in [4], in test [5] and in test [6] was inactive. The outcome in test [7], in test [8], in test [9] and in test [10] was inactive. Besides, the AC50 in test [4] was 17.2 µM (active); in [10], 0.22 µM (active).

As to `O=C(O)C1C(C(=O)O)C2(Cl)C(Cl)=C(Cl)C1(Cl)C2(Cl)Cl` (stereo unspecified), the outcome in test [1], in [2], in test [3], in test [4], in [5] and in test [6] was inactive. For the same compound, the outcome in test [7], in [8], in test [9] and in test [10] was inactive.

For `C=CC(=O)OCC(F)(F)C(F)F`, the AC50 in test [1] was 39.8 µM (active) and 43.6 µM (active); in test [2], 37.3 µM (active) and 24.9 µM (active); in [4], 34.9 µM (active) and 29.2 µM (active); in test [6] it was 23.9 µM (active) and 21.1 µM (active); in test [7], 994 nM (active) and 23.9 µM (active); in [9], 49.8 µM (active) and 48.3 µM (active). Also, the AC50 in [10] was 30 µM (active) and 39.7 µM (active). The result in test [3], in test [5] and in [8] was inactive.

With `CCCCC(CC)COC(=O)c1c(Br)c(Br)c(Br)c(Br)c1C(=O)OCC(CC)CCCC` (stereo unspecified), the result in test [1], in test [2], in test [3], in [4], in test [5] and in test [6] was inactive. The outcome in [7], in test [8], in test [9] and in [10] was inactive.

Turning to `CCCCOCCOP(=O)(OCCOCCCC)OCCOCCCC`, the outcome in test [1], in test [2], in [4], in test [5], in test [8] and in test [9] was inactive. The result in test [10] was inactive. Also, the half-maximal activity concentration (AC50) is 1.99 µM (active) in test [3], 0.016 µM (active) in test [6] and 0.016 µM (active) in test [7].

In the case of `OCC(F)(F)OC(F)(F)C(F)(F)OC(F)(F)C(F)(F)OC(F)(F)F`, the AC50 in test [1] is 32.9 µM (active) and 44.3 µM (active); in test [6] it was 30 µM (active); in test [10], 11.6 µM (active) and 15.8 µM (active). In addition, the result in [2], in test [3], in test [4], in test [5], in test [6] and in test [7] was inactive. Moreover, the outcome in test [8] and in test [9] was inactive.

In the case of `CC(C)(C)c1ccccc1OP(=O)(Oc1ccccc1)Oc1ccccc1`, the AC50 was 5.23 µM (active) in [1]; 11.7 µM (active) in test [2]; 20 µM (active) in test [4]; 18.7 µM (active) in test [6]; 2.83 µM (active) in [7]; 13.5 µM (active) in [8]. Also, the concentration at half-maximal activity (AC50) in test [10] is 15.6 µM (active). Also, the result in test [3], in [5] and in test [9] was inactive.

A word on the AC50: it is the midpoint of the concentration-response curve, whichever way the signal moves.
